{
  "source": "the supplement of paper PMC11732987",
  "about": "“Enantioselective OTUD7B fragment discovery through chemoproteomics screening and high-throughput optimisation” (Communications Chemistry, 2025)",
  "experiment_in_all_cases": "log2 ratio of Biotin-Ahx-Ub-VS probe labelling (fragment/DMSO); higher = less target engagement (more negative = stronger competition), active = hit call of the paper (q ≤ 0.05, log2 ratio ≤ -1)",
  "settings_in_all_cases": "compound concentration: 200 uM; treatment time: 3 h",
  "key": {"ALG13": {"target": "T1, ALG13 (UniProt Q9NP73)", "T1 sequence (whole entry)": "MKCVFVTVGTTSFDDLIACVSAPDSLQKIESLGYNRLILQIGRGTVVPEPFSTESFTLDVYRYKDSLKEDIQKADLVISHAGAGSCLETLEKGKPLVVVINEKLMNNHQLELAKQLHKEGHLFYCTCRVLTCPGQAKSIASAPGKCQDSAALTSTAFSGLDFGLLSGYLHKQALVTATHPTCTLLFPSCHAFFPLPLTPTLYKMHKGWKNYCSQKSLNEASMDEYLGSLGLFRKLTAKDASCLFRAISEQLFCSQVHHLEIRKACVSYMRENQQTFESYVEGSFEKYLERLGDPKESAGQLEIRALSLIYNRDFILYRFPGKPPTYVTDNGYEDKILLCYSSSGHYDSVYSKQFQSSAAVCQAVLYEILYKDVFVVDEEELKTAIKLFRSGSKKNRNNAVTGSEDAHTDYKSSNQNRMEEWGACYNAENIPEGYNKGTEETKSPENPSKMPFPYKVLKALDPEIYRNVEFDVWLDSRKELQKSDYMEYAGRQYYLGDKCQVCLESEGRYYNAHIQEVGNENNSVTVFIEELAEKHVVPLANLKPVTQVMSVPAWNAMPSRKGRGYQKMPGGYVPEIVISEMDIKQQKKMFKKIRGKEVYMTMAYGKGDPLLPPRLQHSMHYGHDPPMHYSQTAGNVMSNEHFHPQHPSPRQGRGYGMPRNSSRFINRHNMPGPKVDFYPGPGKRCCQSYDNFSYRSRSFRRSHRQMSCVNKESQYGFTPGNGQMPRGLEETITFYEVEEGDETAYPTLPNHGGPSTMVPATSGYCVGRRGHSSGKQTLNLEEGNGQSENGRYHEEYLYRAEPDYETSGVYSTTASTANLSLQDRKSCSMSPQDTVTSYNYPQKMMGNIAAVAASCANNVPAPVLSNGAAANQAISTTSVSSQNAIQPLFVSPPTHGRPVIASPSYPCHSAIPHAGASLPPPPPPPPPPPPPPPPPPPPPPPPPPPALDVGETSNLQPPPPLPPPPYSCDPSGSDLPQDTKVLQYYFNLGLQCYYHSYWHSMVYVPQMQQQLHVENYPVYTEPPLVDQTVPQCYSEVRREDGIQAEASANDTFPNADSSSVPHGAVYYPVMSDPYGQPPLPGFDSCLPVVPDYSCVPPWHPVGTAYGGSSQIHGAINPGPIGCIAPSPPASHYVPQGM", "procedure,_shortened": "(§1)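 Labelling with Biotin-Ahx-Ub-VS (0.5 µM final, 1 h) followed a 3 h triplicate treatment of HEK293T lysate (495 µg per sample, Tris/CHAPS/IGEPAL buffer with protease inhibitors) with fragment at 200 µM or vehicle. Labelled DUBs were NeutrAvidin-enriched, digested with LysC and trypsin, and run by diaPASEF LC-MS/MS. The values, average log2 fragment/vehicle ratios by unpaired t-test, come from global-median-normalised Spectronaut label-free quantities. Proteins with ≥2 unique peptides were used.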"}, "ATXN3": {"target": "ATXN3 (UniProt P54252)", "sequence (P54252 whole entry)": "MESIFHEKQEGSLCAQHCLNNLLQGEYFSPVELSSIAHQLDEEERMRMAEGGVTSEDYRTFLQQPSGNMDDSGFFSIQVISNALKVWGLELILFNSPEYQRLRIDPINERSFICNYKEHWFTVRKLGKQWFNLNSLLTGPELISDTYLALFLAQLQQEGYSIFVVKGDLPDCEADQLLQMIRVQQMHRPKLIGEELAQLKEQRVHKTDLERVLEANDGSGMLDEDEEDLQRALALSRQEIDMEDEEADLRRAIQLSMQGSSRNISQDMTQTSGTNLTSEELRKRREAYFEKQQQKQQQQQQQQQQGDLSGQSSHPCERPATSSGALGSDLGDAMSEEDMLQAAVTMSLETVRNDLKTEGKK", "procedure,_shortened": "as §1"}, "BAP1": {"target": "T2, BAP1 (UniProt Q92560)", "T2 sequence (whole entry)": "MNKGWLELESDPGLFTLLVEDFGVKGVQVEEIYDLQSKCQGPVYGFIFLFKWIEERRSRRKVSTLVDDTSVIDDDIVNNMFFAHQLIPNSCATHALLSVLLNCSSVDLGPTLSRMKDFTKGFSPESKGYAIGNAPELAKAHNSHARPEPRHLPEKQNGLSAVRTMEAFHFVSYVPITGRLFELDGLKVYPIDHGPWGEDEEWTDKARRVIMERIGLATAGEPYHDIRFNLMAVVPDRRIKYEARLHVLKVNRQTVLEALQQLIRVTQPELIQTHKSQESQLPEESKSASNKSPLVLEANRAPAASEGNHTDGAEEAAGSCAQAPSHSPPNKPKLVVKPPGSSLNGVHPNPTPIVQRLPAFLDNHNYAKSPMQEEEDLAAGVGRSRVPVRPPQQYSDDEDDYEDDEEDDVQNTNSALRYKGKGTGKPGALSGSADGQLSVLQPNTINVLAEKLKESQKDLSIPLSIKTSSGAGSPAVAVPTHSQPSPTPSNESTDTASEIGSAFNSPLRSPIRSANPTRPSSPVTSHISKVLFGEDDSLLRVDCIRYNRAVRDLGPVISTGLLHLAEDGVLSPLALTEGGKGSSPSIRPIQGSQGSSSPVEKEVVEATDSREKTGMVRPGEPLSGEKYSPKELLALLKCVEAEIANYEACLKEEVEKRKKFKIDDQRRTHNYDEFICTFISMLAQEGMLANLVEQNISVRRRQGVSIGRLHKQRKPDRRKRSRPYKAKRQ", "procedure,_shortened": "as §1"}, "EIF3F": {"target": "EIF3F (UniProt O00303)", "sequence (O00303 whole entry)": "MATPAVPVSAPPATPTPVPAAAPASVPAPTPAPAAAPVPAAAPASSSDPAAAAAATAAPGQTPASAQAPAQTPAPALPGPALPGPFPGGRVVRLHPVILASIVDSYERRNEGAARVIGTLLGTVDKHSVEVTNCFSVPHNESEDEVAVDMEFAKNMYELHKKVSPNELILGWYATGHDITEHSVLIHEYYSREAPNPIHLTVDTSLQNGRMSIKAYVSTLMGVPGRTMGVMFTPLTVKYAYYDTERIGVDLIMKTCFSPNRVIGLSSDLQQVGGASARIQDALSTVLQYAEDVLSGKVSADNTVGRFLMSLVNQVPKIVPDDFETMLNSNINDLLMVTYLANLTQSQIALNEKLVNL", "procedure,_shortened": "as §1"}, "EIF3H": {"target": "EIF3H (UniProt O15372)", "sequence (O15372 whole entry)": "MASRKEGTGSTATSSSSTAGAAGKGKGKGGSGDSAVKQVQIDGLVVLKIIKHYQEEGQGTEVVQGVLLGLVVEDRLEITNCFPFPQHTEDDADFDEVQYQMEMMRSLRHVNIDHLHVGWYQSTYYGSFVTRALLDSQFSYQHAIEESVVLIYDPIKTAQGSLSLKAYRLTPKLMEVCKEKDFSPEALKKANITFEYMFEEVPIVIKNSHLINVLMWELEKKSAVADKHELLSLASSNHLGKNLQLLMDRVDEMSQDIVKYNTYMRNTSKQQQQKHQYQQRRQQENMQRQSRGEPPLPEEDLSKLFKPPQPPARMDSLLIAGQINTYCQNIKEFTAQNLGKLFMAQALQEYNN", "procedure,_shortened": "as §1"}, "FAM105A": {"target": "T3, FAM105A (UniProt Q9NUU6)", "T3 sequence (whole entry)": "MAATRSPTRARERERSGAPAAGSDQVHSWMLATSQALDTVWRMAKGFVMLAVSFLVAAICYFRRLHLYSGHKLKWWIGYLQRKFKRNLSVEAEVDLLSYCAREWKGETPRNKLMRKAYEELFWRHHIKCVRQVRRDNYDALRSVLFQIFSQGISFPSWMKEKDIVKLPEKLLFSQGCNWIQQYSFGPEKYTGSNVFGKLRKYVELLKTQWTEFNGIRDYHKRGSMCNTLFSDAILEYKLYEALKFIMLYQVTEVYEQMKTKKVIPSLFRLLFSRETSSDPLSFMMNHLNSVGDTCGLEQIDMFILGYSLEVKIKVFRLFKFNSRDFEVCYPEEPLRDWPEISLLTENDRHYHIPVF", "procedure,_shortened": "as §1"}, "OTUB1": {"target": "OTUB1 (UniProt Q96FW1)", "sequence (Q96FW1 whole entry)": "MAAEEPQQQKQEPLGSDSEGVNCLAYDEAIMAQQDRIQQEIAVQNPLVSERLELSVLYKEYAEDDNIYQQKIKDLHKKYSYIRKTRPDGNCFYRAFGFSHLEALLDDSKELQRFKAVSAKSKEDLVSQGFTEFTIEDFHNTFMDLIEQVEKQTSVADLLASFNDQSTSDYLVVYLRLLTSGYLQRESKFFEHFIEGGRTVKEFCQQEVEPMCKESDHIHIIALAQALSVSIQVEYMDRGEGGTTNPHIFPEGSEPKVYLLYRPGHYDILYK", "procedure,_shortened": "as §1"}, "OTUD4": {"target": "T4, OTUD4 (UniProt Q01804)", "T4 sequence (whole entry)": "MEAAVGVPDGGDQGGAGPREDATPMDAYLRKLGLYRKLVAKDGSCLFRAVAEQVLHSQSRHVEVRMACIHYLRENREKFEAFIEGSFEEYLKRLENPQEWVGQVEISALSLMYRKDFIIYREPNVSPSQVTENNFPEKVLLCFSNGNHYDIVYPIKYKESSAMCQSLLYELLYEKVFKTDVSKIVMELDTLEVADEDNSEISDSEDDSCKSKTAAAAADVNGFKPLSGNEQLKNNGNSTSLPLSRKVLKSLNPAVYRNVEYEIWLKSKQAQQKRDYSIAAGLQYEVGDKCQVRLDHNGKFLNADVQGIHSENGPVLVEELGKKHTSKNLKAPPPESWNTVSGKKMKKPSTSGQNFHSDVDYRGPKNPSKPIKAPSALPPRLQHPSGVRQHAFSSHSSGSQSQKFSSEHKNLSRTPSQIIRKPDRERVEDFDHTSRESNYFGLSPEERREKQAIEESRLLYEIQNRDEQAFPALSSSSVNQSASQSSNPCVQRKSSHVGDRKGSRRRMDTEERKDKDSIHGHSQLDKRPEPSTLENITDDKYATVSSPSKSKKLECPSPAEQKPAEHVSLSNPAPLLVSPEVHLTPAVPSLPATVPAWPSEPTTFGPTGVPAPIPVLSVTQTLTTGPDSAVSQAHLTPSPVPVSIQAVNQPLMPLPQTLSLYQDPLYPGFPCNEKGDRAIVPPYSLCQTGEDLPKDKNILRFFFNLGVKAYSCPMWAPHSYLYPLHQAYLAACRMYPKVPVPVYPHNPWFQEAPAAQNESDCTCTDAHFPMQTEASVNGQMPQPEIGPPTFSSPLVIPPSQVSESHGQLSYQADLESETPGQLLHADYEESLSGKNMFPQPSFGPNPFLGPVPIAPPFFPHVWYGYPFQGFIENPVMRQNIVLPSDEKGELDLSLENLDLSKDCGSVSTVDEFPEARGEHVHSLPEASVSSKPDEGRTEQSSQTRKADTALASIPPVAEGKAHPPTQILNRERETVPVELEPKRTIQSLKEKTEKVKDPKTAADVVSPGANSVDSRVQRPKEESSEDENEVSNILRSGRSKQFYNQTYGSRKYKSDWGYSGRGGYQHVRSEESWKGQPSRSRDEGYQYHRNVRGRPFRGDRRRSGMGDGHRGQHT", "procedure,_shortened": "as §1"}, "OTUD5": {"target": "T5, OTUD5 (UniProt Q96G74)", "T5 sequence (whole entry)": "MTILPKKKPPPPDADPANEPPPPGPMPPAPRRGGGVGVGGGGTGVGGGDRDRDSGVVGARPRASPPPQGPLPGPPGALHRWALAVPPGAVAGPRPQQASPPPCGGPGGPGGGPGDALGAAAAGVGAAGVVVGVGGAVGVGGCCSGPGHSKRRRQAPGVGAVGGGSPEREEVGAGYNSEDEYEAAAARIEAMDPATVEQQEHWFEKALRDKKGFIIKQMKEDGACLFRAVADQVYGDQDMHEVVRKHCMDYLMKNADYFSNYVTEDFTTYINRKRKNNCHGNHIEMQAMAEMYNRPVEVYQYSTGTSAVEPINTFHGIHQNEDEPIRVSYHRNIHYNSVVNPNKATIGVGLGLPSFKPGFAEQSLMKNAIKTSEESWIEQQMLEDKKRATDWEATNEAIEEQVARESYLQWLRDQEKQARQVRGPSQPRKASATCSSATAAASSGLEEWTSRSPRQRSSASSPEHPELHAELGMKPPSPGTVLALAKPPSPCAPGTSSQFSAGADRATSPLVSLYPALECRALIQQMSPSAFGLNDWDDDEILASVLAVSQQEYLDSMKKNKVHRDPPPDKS", "procedure,_shortened": "as §1"}},
  "note": "A number with no mark means an inactive call.",
  "data": [
    {"smiles": "Cc1ccc(C)c(Oc2ccc(CNC(=O)CCl)cn2)c1.Cl", "values": [
      {"measurement": "log2 ratio of Biotin-Ahx-Ub-VS probe labelling", "setting": "ALG13", "value": -0.222},
      {"measurement": "log2 ratio of Biotin-Ahx-Ub-VS probe labelling", "setting": "ATXN3", "value": -0.48},
      {"measurement": "log2 ratio of Biotin-Ahx-Ub-VS probe labelling", "setting": "BAP1", "value": "-3.94 (active)"},
      {"measurement": "log2 ratio of Biotin-Ahx-Ub-VS probe labelling", "setting": "EIF3F", "value": -0.169},
      {"measurement": "log2 ratio of Biotin-Ahx-Ub-VS probe labelling", "setting": "EIF3H", "value": 0.199},
      {"measurement": "log2 ratio of Biotin-Ahx-Ub-VS probe labelling", "setting": "FAM105A", "value": -0.149},
      {"measurement": "log2 ratio of Biotin-Ahx-Ub-VS probe labelling", "setting": "OTUB1", "value": 0.0499},
      {"measurement": "log2 ratio of Biotin-Ahx-Ub-VS probe labelling", "setting": "OTUD4", "value": -0.382},
      {"measurement": "log2 ratio of Biotin-Ahx-Ub-VS probe labelling", "setting": "OTUD5", "value": -0.697}
    ]}
  ]
}
